IDH1 R132H inh: qHTS for Inhibitors of mutant isocitrate dehydrogenase 1 (IDH1): qHTS; Isocitrate dehydrogenase [NADP] cytoplasmic (Homo sapiens), O75874; IDH1-R132H enzyme, NADPH consumption, diaphorase/resazurin fluorescence; Potency, µM (series often up to 76.6 µM), for inactives: at the top dose activity change, negative = inhibition, actives largely listed as inhibitors; 0.093% of 390,000 active; AID 602179, 2012; also: potency is read from the fitted curve at half-maximal effect; nearly all actives have a fitted effect of over 65% in size
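IDH1-R132H (0.5 ug/mL) preincubated 30 min with compound, then NADPH (0.016 mM) and alpha-KG (2 mM) added; 80 min at RT, pH 7.5. Remaining NADPH coupled via diaphorase/resazurin to fluorescence (540/590 nm); concentration-response curves normalized to no-enzyme control.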
FBPA coupling cs: qHTS Assay for Inhibitors of Fructose-1,6-bisphosphate Aldolase from Giardia Lamblia: Coupling assay counterscreen; coupling enzyme system counterscreen, AmpLite Red fluorescence; activity change, negative = inhibition, % at 58.2 µM, hits read low; 0.67% of 290,000 active; AID 2472, 2010; in the data active = activity change below about -30%
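Counterscreen lacking aldolase: glyceraldehyde-3-phosphate coupling-enzyme reagent preincubated 10 min at RT with compound (at 57.5 uM final), then substrate/coupling system with AmpLite Red added; fluorescence read at 525/598 nm after 20 min RT.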
TrxR1 substrate: qHTS Assay for Substrates of Mammalian Selenoprotein Thioredoxin Reductase 1 (TrxR1): qHTS | 0.01% of 390,000 active | Potency, µM (top dose mostly 114 µM), inactives show top-dose activity change, negative = substrate turnover | purified TrxR1 substrate turnover, NADPH consumption readout; also: potency is read from the fitted curve at half-maximal effect; nearly all actives have a fitted effect of over 50% in size
Target sequence (O89049 whole entry, looked up): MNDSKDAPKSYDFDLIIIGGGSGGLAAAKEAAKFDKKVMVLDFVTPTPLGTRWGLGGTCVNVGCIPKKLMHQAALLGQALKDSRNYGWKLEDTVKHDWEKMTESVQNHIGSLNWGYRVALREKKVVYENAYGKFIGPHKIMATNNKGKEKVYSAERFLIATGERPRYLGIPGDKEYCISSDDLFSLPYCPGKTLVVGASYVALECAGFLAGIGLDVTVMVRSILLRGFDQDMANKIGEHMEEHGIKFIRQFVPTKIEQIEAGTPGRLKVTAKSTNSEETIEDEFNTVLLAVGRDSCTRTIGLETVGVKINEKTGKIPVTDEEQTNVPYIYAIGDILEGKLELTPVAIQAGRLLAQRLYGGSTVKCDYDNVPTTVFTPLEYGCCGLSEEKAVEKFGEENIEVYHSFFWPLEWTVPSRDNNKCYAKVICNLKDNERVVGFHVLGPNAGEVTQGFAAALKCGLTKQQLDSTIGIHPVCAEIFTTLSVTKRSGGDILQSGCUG
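Rat TrxR1, dispensed at 90 nM, was prereduced with 400 uM NADPH (final) for 5 min at ~22 deg C, then incubated with compound 15 min before 400 uM selenite. A first-read NADPH fluorescence drop versus no-compound background flagged substrates.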
TrxR1 inh: qHTS Assay for Inhibitors of Mammalian Selenoprotein Thioredoxin Reductase 1 (TrxR1): qHTS; recombinant rTrxR1, NADPH fluorescence consumption, selenite substrate; Potency, µM (highest dose often 114 µM), inactives show at the highest dose activity change, negative = inhibition, usual class: inhibitors; 1% of 390,000 active; AID 588453, 2011; also: potency is read from the fitted curve at half-maximal effect; nearly all actives have a fitted effect of over 65% in size
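Rat TrxR1 (90 nM in the dispensed reagent) was pre-reduced with 400 uM NADPH for 5 min at room temperature, then incubated with compound for 15 min. After 400 uM selenite was added, NADPH fluorescence (Ex 340/Em 450 nm) was followed for 8 min.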
Eya2 phos inh: qHTS Assay for Inhibitors of the Phosphatase Activity of Eya2. Protein phosphatase EYA2 (Homo sapiens), O00167. recombinant Eya2, OMFP fluorescence dephosphorylation (OMFP is methylfluorescein phosphate). Potency, µM (titrated, usually from 76.9 µM), for inactives: at the highest dose activity, negative = inhibition, usual class: inhibitors. 0.006% of 330,000 active. AID 488837, 2010; also: potency is read from the fitted curve at half-maximal effect
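Eya2 (0.2 uM) preincubated 10 min at ambient with compound, then OMFP substrate added at 50 uM; 10 min reaction in 50 mM HEPES pH 7.5, 50 mM NaCl, 5 uM MgCl2, 0.05% BSA, 1 mM DTT. Fluorescence read at Ex 485/Em 525 nm.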
Active calls of the source: *; ? = inconclusive; . = no result shown; [ ] = dose if it differs, or a comment. This is a sample that favours compounds with a hit; in the whole collection about 1.5% have one here. Unless noted, calls follow the shape of the dose curve; as a rule, active = well fitted curve in the direction sought with a large enough effect; inconclusive = small, poorly fitted or top-dose-only effect, or another doubt; inactive = no such curve, though single readings can be large; an effect the other way counts as inactive or inconclusive. % is scaled to controls: 0 for no effect and ±100 for the full control effect.

SMILES	IDH1 R132H inh	FBPA coupling cs	TrxR1 substrate	TrxR1 inh	Eya2 phos inh
COc1ccc(N2CSC3=C(C#N)C(c4cc(OC)ccc4OC)CC(=O)N3C2)c(OC)c1 (centres undefined)	16%	-46*	0%[57.1 µM]	14µM*	7%
O=C(Nc1ccc2nc(-c3cccs3)c(-c3cccs3)nc2c1)N1CCCC1	.	.	95%	15%	.
CC(=O)N(C)c1ccc(NC(=S)NC(=O)/C=C/c2ccco2)cc1	-5%	0	-4%	35µM*	-5%
Cc1ccc(-c2ccc(CCC(=O)O)n2-c2ccc(C)c(Cl)c2)cc1	-20%	.	2%	?	.
O=C(Nc1cccc(C(F)(F)F)c1)Nc1cc(Cl)ccc1C(=O)O	.	0	.	.	.
C[C@H]1C[C@H]2[C@@H]3CCC4=CC(=O)C=C[C@]4(C)[C@@]3(F)[C@@H](O)C[C@]2(C)[C@@]1(O)C(=O)CO	-4%	.	5%	12%	.
Nc1nc(SCc2ccccc2)c2[nH]cnc2n1	-12%	2	-4%	4%	4%
C=CCn1c(N)c(C(=O)NCC2CCCO2)c2nc3ccccc3nc21 (centres undefined)	2%	-56*	387%	82%	-16%
CCOC(=O)C1(Cc2cccc(OC)c2)CCCN(C(=O)c2ccc(OC)o2)C1 (centres undefined)	3%	.	4%	50µM*	-7%
Cc1c(/C=N/NC(=O)c2ccc(O)cc2)c2ccccn2c1C(=O)c1ccc(F)cc1	0%	-1	-13%	13%[57.1 µM]	0%
CCCn1cnc2c(Sc3c([N+](=O)[O-])ncn3C)nc(N)nc21	1%	.	-4%	3.2µM*	.
COC(=O)CSc1nc2c(c(-c3ccco3)c1C#N)CCCC2	3%	-13	2%	16µM*	5%
CCN(CC)CCCNC(=O)/C=C/C(=O)O	15%	1	19%[57.1 µM]	2.8µM*	-16%
CCOC(=O)C(=O)N1CCC(Cc2ccccc2)CC1	5%	5	5%[57.1 µM]	31%[57.1 µM]	0%
CCN(CC(=O)Nc1ccc(NC(C)=O)cc1)Cc1c(O)ccc2cc(Br)ccc12	2%	-1	0%[57.1 µM]	6.3µM*	4%
CC(C)(C)OC(=O)N1CCN(/[N+]([O-])=N/Oc2ccc([N+](=O)[O-])cc2[N+](=O)[O-])CC1	.	.	15%	?	.
Cc1cnc2c(C)ccc(C)c2c1/C=C/c1ccc(N(C)C)cc1	.	.	-10%	-3%	.
C=CCOC(=O)N[C@H](c1ccccc1)C(C(C)=O)C(C)=O	.	10	.	.	.
Nc1c(C(=O)N/N=C/c2ccc(Cl)cc2)cnn1-c1ccccc1	3%	-1	-7%[57.1 µM]	-1%[57.1 µM]	1%
COc1cc2c(NC3CCN(C)CC3)nc(N3CCCN(C)CC3)nc2cc1OCC1CCCNC1 (centres undefined)	.	.	58%	32µM*	.
O/C(=C\c1nc2ccccc2nc1/C=C(\O)c1ccccc1)c1ccccc1	-7%	-48*	-1%	4%	18%
CCOC(=O)c1c(-c2ccc(C)o2)csc1NC(=O)CSc1ncn[nH]1	7%	1	-5%	40µM*	4%
O=C1C(Cl)=C(NCCCN2CCOCC2)C(=O)c2ccccc21	-5%	.	-8%[2.29 µM]	-55%[57.1 µM]	.
C[C@H](C(=O)OCO/N=[N+](\[O-])N1CCCC1)c1cccc2ccccc12	.	-19	-10%	18µM*	.
CC[C@H](C)[C@H](NC(=O)[C@H](Cc1ccc(O)cc1)NC(=O)[C@H](Cc1cnc[nH]1)NC(=O)[C@H](CCCNC(=N)N)NC(=O)[C@H](CC(C)C)NC(=O)[C@H](C)NC(=O)[C@@H](N)CO)C(=O)N[C@@H](CC(N)=O)C(=O)N[C@@H](CC(C)C)C(=O)N[C@H](C(=O)N[C@H](C(=O)N[C@@H](CCCNC(=N)N)C(=O)N[C@@H](CCC(N)=O)C(=O)N[C@@H](CCCNC(=N)N)C(=O)N[C@@H](Cc1ccc(O)cc1)C(N)=O)[C@@H](C)O)[C@@H](C)CC	.	-1	.	.	.
SMILES	IDH1 R132H inh	FBPA coupling cs	TrxR1 substrate	TrxR1 inh	Eya2 phos inh
Cc1ccccc1CN1[C@@H](Cc2ccccc2)COCCS1(=O)=O	1%	.	5%	18%	.
C/C(Cn1nnc([N+](=O)[O-])n1)=N\NC(=O)c1ccc(O)cc1	19%	-29	6%	21%	-1%
COc1ccc(-n2[nH]c(C)cc2=O)cc1	6%	-32*	-3%	28%	-28%
Cc1ccnc2cc(Cl)c(Cl)cc12	.	.	10%[0.0914 µM]	9%	.
COc1coc(C(O)CN)cc1=O (centres undefined)	5%	-1	8%	35%	7%
CCOC(=O)/C=C/C(=O)OCC(=O)N1CCN(C(=O)c2ccco2)CC1	2%	.	-7%	50µM*	-4%
Cc1cnc2ccc3ccccc3c2c1C	.	.	466%	?	.
O=[N+]([O-])c1ccc(C[n+]2ccc(Cc3ccccc3)cc2)cc1	0%	-42*	-6%	-15%	-22%
NC(=O)N/N=C/c1ccc([N+](=O)[O-])o1	13%	7	-15%	7.1µM*	16%
Cn1ncc(Cl)c1C(=O)N/N=C/c1ccccn1	-2%	-53*	2%	1%	1%
CCC1Oc2ccc(C)cc2N(CC(=O)N(Cc2ccc(C)o2)C2CCCC2)C1=O (centres undefined)	2%	4	-1%	25µM*	-21%
CCC(C)NC(=O)CS(=O)Cc1nc(-c2cccc(OC)c2)oc1C (centres undefined)	-2%	2	10%[57.1 µM]	25µM*	-20%
Nc1c(Cl)cc(/C=C2\C=Cc3ccccc32)cc1Cl	.	.	3%	0%	.
COc1ccc(C2C(C#N)=C(N)OC(C(C)(C)C)=C2C#N)cc1OC (centres undefined)	6%	-37*	-3%	?	-7%
O=[N+]([O-])c1ccc(S(=O)(=O)Nc2nnc(C(F)(F)F)s2)cc1	16%	8	-13%	6.3µM*	-3%
O=C(NCC1CCCO1)c1coc2nc3ccccc3nc12 (centres undefined)	4%	1	22%	-19%	7%
CN(C)c1ccc(/C=N\Nc2ccc([N+](=O)[O-])cc2[N+](=O)[O-])cc1Br	.	.	-4%	7%	.
O=C(NC(=S)Nc1cccc2cc(O)ccc12)c1ccccc1Br	9%	.	-4%	50µM*	-18%
COc1cc(/C=C/c2sc3ccccc3[n+]2CCCS(=O)(=O)[O-])ccc1O	16%	-34*	-4%[57.1 µM]	3%[57.1 µM]	4%
Cc1ccc(S(=O)(=O)N2CCN(c3nc(-c4cccs4)nc4nc[nH]c34)CC2)cc1	.	.	10%	16%	.
COc1ccc([N+](=O)[O-])c(S(=O)(=O)c2ccccc2)n1	1%	1	1%[57.1 µM]	?	6%
CC1=NOC(=O)/C1=C\c1ccc(-c2cc(Cl)ccc2Cl)o1	8%	-3	10%	16µM*	-2%
COc1ccc(/C=C2\N=C(C)OC2=O)cc1OC	-12%	2	-15%	40µM*	-4%
CC1CN(S(=O)(=O)c2ccc(C(=O)Nc3nc(-c4cc5ccccc5o4)cs3)cc2)CC(C)O1 (centres undefined)	6%	5	32%	21%	4%

Screening data (PubChem)
